Data on 1 compound can be found in PubChem BioAssay AID703 (NMMLSC, 2007).

The assay deals with Integrin alpha-4 (Homo sapiens) (UniProt P13612). In words: enhancers of LDV-FITC binding to VLA-4, dose response, cell-based, flow cytometry (AID 703). As to conditions: Jurkat cells, hits give high values.

A number with no mark means an inactive call. No rule for the calls is given here.

Chain of Integrin alpha-4 (Homo sapiens) (P13612 whole entry, looked up): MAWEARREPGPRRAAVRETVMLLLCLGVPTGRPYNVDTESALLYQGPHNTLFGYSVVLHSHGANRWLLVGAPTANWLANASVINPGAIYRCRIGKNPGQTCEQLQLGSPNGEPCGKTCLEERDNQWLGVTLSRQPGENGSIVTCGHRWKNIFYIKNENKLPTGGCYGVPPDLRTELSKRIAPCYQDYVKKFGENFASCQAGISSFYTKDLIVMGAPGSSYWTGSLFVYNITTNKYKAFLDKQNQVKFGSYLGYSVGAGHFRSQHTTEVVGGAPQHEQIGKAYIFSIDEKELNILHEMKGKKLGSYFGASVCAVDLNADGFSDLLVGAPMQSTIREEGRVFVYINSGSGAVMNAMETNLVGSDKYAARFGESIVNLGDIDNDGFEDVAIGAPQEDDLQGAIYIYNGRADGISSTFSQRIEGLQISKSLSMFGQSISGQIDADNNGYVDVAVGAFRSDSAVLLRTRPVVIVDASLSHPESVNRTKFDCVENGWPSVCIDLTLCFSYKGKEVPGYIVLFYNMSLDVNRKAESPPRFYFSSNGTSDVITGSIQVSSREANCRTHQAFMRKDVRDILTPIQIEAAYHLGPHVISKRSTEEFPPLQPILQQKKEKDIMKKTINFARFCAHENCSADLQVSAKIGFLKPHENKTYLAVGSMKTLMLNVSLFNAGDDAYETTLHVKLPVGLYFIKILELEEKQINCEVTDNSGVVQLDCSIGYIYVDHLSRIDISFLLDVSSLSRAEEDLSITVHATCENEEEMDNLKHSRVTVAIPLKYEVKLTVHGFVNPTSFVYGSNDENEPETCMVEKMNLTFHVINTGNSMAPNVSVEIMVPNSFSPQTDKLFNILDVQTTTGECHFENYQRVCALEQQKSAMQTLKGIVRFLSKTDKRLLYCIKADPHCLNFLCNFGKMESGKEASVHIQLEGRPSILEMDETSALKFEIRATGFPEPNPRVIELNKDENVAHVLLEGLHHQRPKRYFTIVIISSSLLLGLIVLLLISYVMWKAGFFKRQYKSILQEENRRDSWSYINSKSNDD

Regarding `O=c1c2ccccc2[se]n1-c1ccccc1`, the activation at 0 C was 0.
